Assay outcomes from PubChem.
This is a sample that favours compounds with a hit; in the whole collection about 3.8% have one here.
ATXN2 expr inh: reduces ATXN2 reporter expression in HEK-293 cells; 0.72% of 360,000 active; Potency, µM (top dose mostly 57 µM), for the others: at the highest dose activity change, negative = inhibition, hits mostly inhibitors; AID 1745845; HEK-293 ATXN2-luciferase reporter, luminescence, 24 h; note: % is set by controls: 0 for no effect and ±100 for the full control effect; nearly all actives have a fitted effect of over 55% in size
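ATXN2-luciferase reporter cells (luciferase flanked by upstream and downstream ATXN2 gene portions) were treated 24 h at 37 °C with compounds at up to 57 uM. SteadyGlo luminescence gave expression; GF-AFC fluorescence gave viability.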
HT1080-NT tox: kills 2HG-producing HT-1080-NT fibrosarcoma cells; HT-1080-NT fibrosarcoma viability, CellTiter-Glo ATP luminescence, 48 h; Potency, µM (doses to about 46.1 µM), inactives show at the highest dose activity, negative = less viability, usual class: cytotoxic; 1.6% of 360,000 active; AID 686970;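 note: NT is the 2HG producing partner of a matched IDH1 knockdown line; 0% = DMSO-treated cells and -100% = media-only wells without cells; nearly all actives have a fitted effect of over 55% in size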
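Luminescent CellTiter-Glo readout after 48 hours of compound exposure at 37 degrees C defined viability of HT-1080-NT cells. Activity was normalized to DMSO wells and cell-free media wells; concentration-response curves were fitted and assigned curve classes.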
S2 tox: reduces viability in counter-screen for ATXN expression inhibitors; Potency, µM (doses to about 56.7 µM), usual class: cytotoxic; 0.49% of 400,000 active; S2 cells (HEK-293 line with an ATXN2-luciferase reporter) viability, CellTiter-Fluor protease fluorescence, 24 h; AID 651635; note: nearly all actives have a fitted effect of over 40% in size
TGFb SMAD3 inh: TGF-b pathway inhibition. HepG2 CAGA-GFP TGF-b/SMAD3 reporter, GFP fluorescence, 18 h; TGF-beta stimulated, 500 pg/mL final. Potency, µM (titrated, usually from 46.1 µM), for the others: top-dose activity, negative = inhibition, hits mostly inhibitors. 1.2% of 410,000 active; note: % is set by controls: 0 for no effect and ±100 for the full control effect; nearly all actives have a fitted effect of over 65% in size
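Using HEPG2 CAGA-GFP reporter cells at 1000 cells/well, we pinned test compounds, stimulated with recombinant TGF-beta (500 pg/mL final) and measured total well GFP after 18 h.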
HepG2 viability: counter-screen for TGF-b inhibitors: cytotoxicity in HepG2 cells; 0.76% of 410,000 active; Potency, µM (titrated, usually from 46.1 µM), inactives show top-dose activity change, negative = cytotoxicity, most hits filed as cytotoxic; AID 588856; HepG2 CAGA-GFP viability, ATP luminescence, 18 h
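CellTiter-Glo luminescence gave cytotoxicity after 18 hours at 37 degrees C. The cells were HepG2 CAGA-GFP in 1% FBS DMEM, stimulated with 500 pg/mL TGF-beta after compound addition. %Activity was normalised to no-cell wells (complete cell-killing) and DMSO (no toxicity), and curves were fitted and classified.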
HT1080 IDH1KD tx: toxicity to HT-1080 IDH1 knockdown cells (counter line). HT-1080 IDH1 knockdown viability, ATP luminescence, 48 h. 2% of 360,000 active. Potency, µM (doses to about 46.1 µM), for the others: at the top dose activity, negative = toxicity, most hits filed as cytotoxic;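 note: 0% = DMSO wells and -100% = cell-free medium wells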
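CellTiter-Glo luminescence after 48 h compound exposure at 37 degrees C of IDH1-knockdown HT-1080 cells in 5% FBS RPMI. %Activity scaled between DMSO wells and cell-free media wells, with curves fitted and assigned curve classes.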
Active calls of the source: *; [ ] = remark or other dose. Calls come from the whole dose curve; as a rule, active = well fitted curve in the direction sought with a large enough effect; inconclusive = small, poorly fitted or top-dose-only effect, or another doubt; inactive = no such curve, though single readings can be large; an effect the other way counts as inactive or inconclusive. Potency is the fitted concentration of half-maximal effect.

For C=C(C)COc1ccc(-c2[nH]ncc2-c2ccc(OC)c(OC)c2)c(O)c1 the results were ATXN2 expr inh inconclusive, HT1080-NT tox 7.3µM*, TGFb SMAD3 inh inconclusive, HepG2 viability -44% and HT1080 IDH1KD tx 4.6µM*.
COc1ccccc1NC(=O)c1oc2ccccc2c1NC(=O)Cc1ccccc1 was read as ATXN2 expr inh -8%, S2 tox inactive, TGFb SMAD3 inh 0% and HepG2 viability -27%.
For Cc1ccc(SC[C@H](Cc2ccccc2)N2CC[C@@H](C(C)(C)C)CCC2=O)cc1 the results were TGFb SMAD3 inh -10% and HepG2 viability 1%.
Screening Cc1cc(C)c2nc3nc(C)c(C)cc3c(N)c2c1 returned ATXN2 expr inh inconclusive, HT1080-NT tox inconclusive, TGFb SMAD3 inh inconclusive, HepG2 viability 0% and HT1080 IDH1KD tx 13µM*.
CCOc1ccc2[nH]c(=O)c(CN(CC3COCCO3)C(=O)c3ccco3)cc2c1 (stereo not drawn) was read as ATXN2 expr inh -1%, HT1080-NT tox 1%, S2 tox inactive, TGFb SMAD3 inh 1%, HepG2 viability -46% and HT1080 IDH1KD tx -1%.
Screening Cc1ccc(N=C2NC(=O)/C(=C/c3cccn3C)S2)cc1 returned HT1080-NT tox -29%, S2 tox inactive, TGFb SMAD3 inh -3%, HepG2 viability 6% and HT1080 IDH1KD tx 10µM*.
`CSC1=NC(C(Cl)(Cl)Cl)N=C(c2ccc(C)cc2)N1` (stereo not drawn) gave ATXN2 expr inh 1%, HT1080-NT tox 0.37µM*, S2 tox inconclusive, TGFb SMAD3 inh inconclusive, HepG2 viability 9% and HT1080 IDH1KD tx 0.65µM*.
COc1cc2c(oc(=O)c3cc(C)cc(OC)c32)c2c(C3OC(C)C(O)C(C)(O)C3O)ccc(O)c12 (stereo not drawn) was read as ATXN2 expr inh 0%, HT1080-NT tox inconclusive, S2 tox inconclusive, TGFb SMAD3 inh 7.1µM*, HepG2 viability 2% and HT1080 IDH1KD tx inconclusive.
COc1cc2c(cc1OC)CN(C(=O)c1cccs1)CC2 was read as ATXN2 expr inh 0%, HT1080-NT tox 16%, S2 tox inactive, TGFb SMAD3 inh -6%, HepG2 viability 4% and HT1080 IDH1KD tx 27%.
CCOC(=O)c1[nH]c(C)c(C(=O)OCC(=O)NCc2ccc(OC)c(OC)c2)c1C was read as HT1080-NT tox 1%, S2 tox inactive, TGFb SMAD3 inh 3%, HepG2 viability -25% and HT1080 IDH1KD tx -4%.
`Cc1c(C(=O)NCc2ccccc2Br)oc2c1-c1[nH]ncc1CC2` gave TGFb SMAD3 inh -26% and HepG2 viability -39%.
Screening Cn1c(SCC2CCCO2)nnc1C1CCN(Cc2ccccc2O)CC1 (stereo not drawn) returned S2 tox inactive.
`O=C(Nc1ccncc1)Nc1cccc(C(F)(F)F)c1` gave ATXN2 expr inh -20%, HT1080-NT tox 7%, S2 tox inactive, TGFb SMAD3 inh -14%, HepG2 viability -23% and HT1080 IDH1KD tx -9%.
For Fc1ccc(F)c(Nc2c3c(nc4ccc(Cl)cc24)CCC3)c1 the results were ATXN2 expr inh inconclusive, S2 tox inconclusive, TGFb SMAD3 inh inconclusive and HepG2 viability 18µM*.
`CCN(c1cccc2ccccc12)S(=O)(=O)c1cccs1` gave ATXN2 expr inh 0%, HT1080-NT tox 0%[9.24 µM], S2 tox inactive, TGFb SMAD3 inh inconclusive, HepG2 viability -34% and HT1080 IDH1KD tx -9%.
